# In PubChem BioAssay AID1209 (Sanford-Burnham Center for Chemical Genomics, 2008):
# Several values for one entry are separate records, joined by “and”; a condition that tells them apart may be missing. Identical values can stand only once. About 810 (0.43%) of roughly 190,000 compounds were called active. Rule as the data show it: active = inhibition above about 50%; inactive = the rest. Many of the other results were omitted from the sample, so actives are more common in it than they were.
# Molecular target: Mannose-6-phosphate isomerase (Homo sapiens) (UniProt P34949)
# Sequence (P34949 whole entry, looked up): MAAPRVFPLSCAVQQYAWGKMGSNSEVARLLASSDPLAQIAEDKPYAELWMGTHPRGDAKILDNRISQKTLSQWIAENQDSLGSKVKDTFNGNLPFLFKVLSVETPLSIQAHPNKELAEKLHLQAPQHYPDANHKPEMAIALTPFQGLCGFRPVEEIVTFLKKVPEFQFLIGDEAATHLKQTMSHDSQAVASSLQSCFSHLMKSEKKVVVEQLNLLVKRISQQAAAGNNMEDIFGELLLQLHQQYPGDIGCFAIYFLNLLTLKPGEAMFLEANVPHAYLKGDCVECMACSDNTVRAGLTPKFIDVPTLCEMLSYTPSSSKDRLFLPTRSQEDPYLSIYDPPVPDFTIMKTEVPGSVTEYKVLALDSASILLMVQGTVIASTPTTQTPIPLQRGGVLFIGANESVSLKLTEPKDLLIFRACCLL
# Test: inhibitors of human PMI, primary screen, biochemical, fluorescence intensity, coupled assay (AID 1209);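 also: plate controls were DMSO vehicle for no effect and wells lacking substrate for full effect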
# Conditions: purified PMI enzyme, at 20 µM, hits give high values
row,SMILES,inhibition
1,CCCNC(=S)Nc1ccc2nc(-c3ccccn3)c(-c3ccccn3)nc2c1,26.5% (inactive)
2,Cc1ccc(Nc2nc3ccccc3s2)cc1,-5.9% (inactive)
3,COc1cc(C(c2sc3nc(C)nn3c2O)N2CCc3ccccc3C2)cc(OC)c1OC (stereo not drawn),11.5% (inactive)
4,CC(/C=N/NC(=O)CSc1nc(C)cc(C)n1)=C\c1ccccc1,16.1% (inactive)
5,COc1ccccc1OCc1nc(-c2cccc([N+](=O)[O-])c2)no1,2.9% (inactive)
6,O=C(c1cc(Cl)ccc1[N+](=O)[O-])N1CCc2ccccc2C1,7.8% (inactive)
7,Cc1oc2c(O)c(O)ccc2c(=O)c1-c1cnn(-c2ccccc2)c1,79.5% (active)
8,O=c1/c(=C\c2cccnc2)sc2nc3ccccc3n12,7% (inactive)
9,CN1CCc2cc3c(c4c2[C@H]1[C@H](O)c1ccccc1-4)OCO3,15.6% (inactive)
10,CCc1ccccc1N(C(=O)Cn1nnc2ccccc21)C(C(=O)NCCOC)c1ccco1 (stereo not drawn),3.9% (inactive)
11,COc1ccc(C(=O)c2coc(-c3ccccc3C(=O)O)c2C(=O)O)cc1,-8.2% (inactive)
12,O=C(CSc1nc2c(sc3ccccc32)c(=O)n1CCCN1CCCC1)NCC1CCCO1 (stereo not drawn),-1% (inactive)
13,Cc1cc(C)cc(OCC(=O)Nc2cccc(-c3nc4ncccc4o3)c2)c1,-1% (inactive)
14,CC(C)CN(CC(C)C)S(=O)(=O)N1CCC(C(=O)NCc2ccc(F)cc2)CC1,2.6% (inactive)
15,C/C(=N\NC(=O)C(c1ccccc1)c1ccccc1)c1ccccn1,-5% (inactive)
16,Cc1cc(C)nc(SCc2nnc(SCC(=O)Nc3cc(C(F)(F)F)ccc3Cl)o2)n1,3% (inactive)
17,COc1ccccc1N1CSC2=C(C#N)C(c3ccc(SC)cc3)CC(=O)N2C1 (stereo not drawn),-29.2% (inactive)
18,Cn1ccnc1SCC(=O)c1c[nH]c2ccccc12,4.5% (inactive)
19,CCNc1nc(OC)nc(SCC(=O)Nc2ccccc2)n1,7.3% (inactive)
20,COc1cc(-c2nnc(SCc3cc(=O)oc4cc(C)ccc34)o2)cc(OC)c1OC,12.5% (inactive)
21,CN1CCc2cccc3c2[C@H]1Cc1ccc(O)c(O)c1-3,79.7% (active)
22,Cc1occc1C(=O)Nc1nnc(-c2cccs2)s1,6.2% (inactive)
23,Cc1nn(C)c(C(=O)N/N=C/c2ccc(C(F)(F)F)cc2)c1[N+](=O)[O-],1.6% (inactive)
24,Cc1cccc(-n2c3nc(=O)[nH]c(=O)c-3cc3c(C)nn(-c4ccccc4)c32)c1,6.4% (inactive)
25,Cc1ccc(NCC(=O)c2ccc([N+](=O)[O-])cc2)cc1,-45.3% (inactive)

row,SMILES,inhibition
1,COc1cc(N=C(N)N=C(N)N)cc(OC)c1,-0.7% (inactive)
2,Cc1ccnc(N2C3CCC2CC(O)(c2ccccc2)C3)n1 (stereo not drawn),-0.2% (inactive)
3,Cc1ccc(O)c(C=Nc2ccc3[nH]ncc3c2)c1,51.9% (active)
4,Nn1c(COc2ccc(Cl)cc2)nc2ccccc2c1=O,-0.6% (inactive)
5,CCNc1nc(NCC)nc(N/N=C/c2ccc(O)c(O)c2)n1,61.4% (active)
6,COCC(C)NC(=O)NC1(C(F)(F)F)Oc2ccc(Cl)cc2O1 (stereo not drawn),22.8% (inactive)
7,c1ccc(C2=Nn3c(nnc3-c3ccco3)SC2)cc1,75.6% (active)
8,CCC(CC)c1nc(C#N)c(NCc2ccccc2)o1,5.4% (inactive)
9,CC(=O)N1C(=O)c2cccc3cccc(c23)C(=O)N1C(C)=O,9.5% (inactive)
10,COc1cccc(N2CCN(c3c4c(nc5ncnn35)CCC4)CC2)c1,-1.8% (inactive)
11,CCCC(=O)Nc1ccc(C(=O)Nc2ccc([N+](=O)[O-])cc2OC)cc1,-20.7% (inactive)
12,CCOc1cc(/C=C2/C(=O)N(c3ccccc3)N=C2C)ccc1OC(=O)c1cccs1,13.1% (inactive)
13,Cc1ccc(C2=[N+]([O-])C3(CCCCC/C3=N\NC(N)=O)N(O)C2(C)C)o1 (stereo not drawn),-4.7% (inactive)
14,Cc1cc(=O)n2[nH]c(-c3ccc(F)cc3)nc2n1,7.6% (inactive)
15,O=C(Cc1coc(-c2ccc(F)cc2)n1)N1CCOCC1,1% (inactive)
16,Cc1c(Cl)c(C(=O)NC2CCCC2)nn1C,-11.9% (inactive)
17,O=C(Cn1cncn1)NCCCc1ccccc1,4.2% (inactive)
18,COC(=O)c1cc(=O)nc2sc(-c3ccccc3)nn12,-2.3% (inactive)
19,O=[N+]([O-])c1ccc(O)c2ncccc12,-7.5% (inactive)
20,O=C(COc1cccnc1[N+](=O)[O-])N1CCN(S(=O)(=O)c2ccccc2)CC1,12.8% (inactive)
21,O=C(Nc1ccc(S(=O)(=O)N2CCOCC2)cc1)c1ccc2c(c1)S(=O)(=O)c1ccccc1C2=O,-4.6% (inactive)
22,CCOC(=O)C1CCN(CC(O)COCc2cccs2)CC1 (stereo not drawn),-1.6% (inactive)
23,O=[N+]([O-])c1c(NCCO)cc(N2CCN(Cc3ccc4c(c3)OCO4)CC2)c2nonc12,55.4% (active)
24,CCOc1cc(CNc2ccc(N3CCOCC3)cc2)cc(Br)c1OCC,6.4% (inactive)
25,Cc1cc(/C=C(\C#N)C(N)=O)c(C)n1-c1ccc(N2CCOCC2)c([N+](=O)[O-])c1,3.6% (inactive)

row,SMILES,inhibition
1,c1cnc2c(c1)ccc1cccnc12,5.7% (inactive) and 24.3% (inactive)
2,Cc1ccc(C(=O)CC(=O)c2cc(Cl)ccc2O)cc1,-10.2% (inactive)
3,CC(=O)c1ccc(Nc2cc(C)nc3ccccc23)cc1,95.7% (active)
4,CC1(C)CC(CCC(=O)Nc2ccc(S(N)(=O)=O)cc2)C(=O)O1 (stereo not drawn),-3.1% (inactive)
5,OCc1c(Cl)nc2ccccn12,-8.7% (inactive)
6,COc1ccc(NC(=O)c2ccc3c(c2)NC(=O)CS3)cc1S(=O)(=O)Nc1ccc(Br)cc1,54.5% (active)
7,COc1ccc(C(c2sc3nc(C)nn3c2O)N2CCc3ccccc3C2)cc1 (stereo not drawn),72.5% (active)
8,O=C(CSc1nnc(-c2ccc(OC(F)F)cc2)o1)N1CCOCC1,-4.5% (inactive)
9,COc1cc(/C=N/Nc2ccc(C(F)(F)F)cn2)ccc1O,7.1% (inactive)
10,NC(=S)Nc1cc2ccccc2c2ccccc12,67.5% (active)
11,Cn1c(N)c(C(=O)NCc2ccccc2)sc1=S,12.3% (inactive)
12,COCCn1c(C(=O)N2CCCC2)cc2c1C[C@H]1CN(C(=O)c3ccccc3)[C@@](Cc3ccc(F)cc3)(C(=O)OC)[C@@H]21,13.8% (inactive)
13,C=CCNC(=O)/C(=C/c1ccccc1OCC)NC(=O)c1ccccc1,3.5% (inactive)
14,Cc1ccc(S(=O)(=O)N2CCC(C(=O)N[C@H](C(=O)NCc3ccco3)C(C)C)CC2)cc1,-3.1% (inactive)
15,CC(=O)N(NC(=O)c1ccc(C)cc1)C1CC(=O)N(c2ccccc2Cl)C1=O (stereo not drawn),-5.8% (inactive)
16,Cc1[nH]n(-c2ccccc2)c(=S)c1C=Nc1ccc([N+](=O)[O-])cc1,69.1% (active)
17,Cc1ccsc1/C=C/c1ccc2cccc(O)c2n1,-6.3% (inactive)
18,Cc1cc(SCC(=O)N/N=C/c2ccc(O)cc2O)c(C)cc1Br,-12.7% (inactive)
19,COc1cccc(C=Nc2cc(C)cc(C)c2)c1O,-1.7% (inactive)
20,O=[N+]([O-])c1c(NCCCO)cc(SCc2ccco2)c2nonc12,20.8% (inactive)
21,Cc1nn(Cc2cccc(C(=O)NC3CCCCC3)c2)c(C)c1Cl,7.3% (inactive)
22,COc1ccc(-c2noc(CN(C(=O)C(C)(C)C)C(C)C)n2)cc1,15.9% (inactive)
23,Nn1cnnc1N/N=C/c1ccc(Cl)c([N+](=O)[O-])c1,13.3% (inactive)
24,O=[N+]([O-])c1cc(Cl)c2cccnc2c1O,14.6% (inactive)
25,CCNc1nc(CSc2ccccc2)nc2sc(C)c(C)c12,30.5% (inactive)

row,SMILES,inhibition
1,C/C(=N\NC(=O)c1nn(C)c(C)c1Br)c1cccc(NC(=O)c2ccc(F)cc2)c1,50.8% (active)
2,O=C(CCN1CCOCC1)c1ccccc1,-1.6% (inactive)
3,CCOC(=O)c1cnc2c(-c3ccccc3)c(C)nn2c1N,9.6% (inactive)
4,O=c1nc(Nc2ccc(OCc3ccccc3)cc2)sc2ncccc12,3% (inactive)
5,O=C(Cc1ccc([N+](=O)[O-])cc1)Nc1cccc(C(F)(F)F)c1,23.4% (inactive)
6,COc1ccc(O)c(/C=N/c2sc(C)c(C)c2C#N)c1,53.8% (active)
7,O=C(NC(=S)Nc1cc(S(=O)(=O)N2CCOCC2)ccc1N1CCOCC1)C1CCCC1,-1.5% (inactive)
8,Nc1c(C(=O)N2CCCCC2)sc(=S)n1-c1ccccc1,57.7% (active)
9,CCCOC(=O)c1c(N)sc(C(=O)OCC)c1C,2.1% (inactive)
10,Cc1nn(-c2nc3ccccc3n2Cc2ccccc2)c2c1C(=O)CC(C)(C)C2,24.7% (inactive)
11,O=C(CN1CCCc2ccccc21)NCc1ccccc1Cl,-13.5% (inactive)
12,CC(C)CCCNc1nc(N2CCOCC2)nc(N2CCOCC2)n1,3.3% (inactive)
13,CCOC(=O)c1c(NC(=S)Nc2cc([N+](=O)[O-])ccc2OC)sc2c1CCCCC2,28.1% (inactive)
14,Cc1ccc2nsnc2c1N,8.5% (inactive)
15,COC(=O)c1ccc(C2C(Oc3ccc(OC)cc3)C(=O)N2CCc2ccc(F)cc2)cc1 (stereo not drawn),-0.6% (inactive)
16,Cc1ccc(S(=O)(=O)N(C)C)cc1NC(=S)Nc1ccc2[nH]c(=O)[nH]c2c1,44.5% (inactive)
17,COc1ccc(-c2ccc(C(=O)O)o2)c([N+](=O)[O-])c1,73.7% (active)
18,CCc1cc2c(C)cc(C)cc2nc1SCC(=O)Nc1cc(C)on1,2.3% (inactive)
19,Cc1csc(SCC(=O)NC(=O)NC2CCCC2)n1,5.2% (inactive)
20,Oc1ccc(/C=N/Nc2nc(N3CCCC3)nc(N3CCCC3)n2)cc1O,57.6% (active)
21,COc1cccc(CNCCN2CCOCC2)c1OC,0.5% (inactive)
22,CC(C)(Cl)C1Cc2cc3ccc(=O)oc3cc2O1 (stereo not drawn),6.2% (inactive)
23,CCc1ccc(C(=O)COC(=O)c2n[nH]c3ccccc23)cc1,-0.2% (inactive)
